Rows were chosen to be rich in hits. Some 12% of all compounds tested hit in one or more screens of this group.
AmpC inh no detg: AmpC beta-lactamase inhibition without detergent; AmpC nitrocefin hydrolysis, absorbance 480 nm, 0.0001% Triton; actives 0.52% (n = 330,000); Potency, µM (highest dose often 57.1 µM), for inactives: top-dose activity change, negative = inhibition, usual class: inhibitors; P00811;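 further: plate controls were no compound for no effect and no enzyme for full effect; nearly all actives have a fitted effect of over 20% in size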
Target sequence (P00811 whole entry, looked up): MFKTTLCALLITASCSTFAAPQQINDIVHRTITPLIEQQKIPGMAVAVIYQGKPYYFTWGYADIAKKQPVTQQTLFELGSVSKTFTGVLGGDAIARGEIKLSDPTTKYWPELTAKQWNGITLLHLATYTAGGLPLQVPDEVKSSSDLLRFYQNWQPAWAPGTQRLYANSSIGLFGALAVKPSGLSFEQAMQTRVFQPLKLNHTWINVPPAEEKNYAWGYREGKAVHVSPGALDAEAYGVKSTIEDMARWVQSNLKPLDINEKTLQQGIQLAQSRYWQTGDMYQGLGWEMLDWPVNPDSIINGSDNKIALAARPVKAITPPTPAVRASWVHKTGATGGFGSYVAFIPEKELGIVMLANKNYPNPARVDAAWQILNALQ
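20 mM phosphate pH 7.0 + 0.01% (detergent screen) or 0.0001% Triton X-100; 5.3 nM AmpC reagent; cpd preinc 15 min RT; nitrocefin (800 uM stock) to start; A480 q20 s × 4 min; Activity was normalised to no-enzyme and no-compound control wells.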
Pf growth 96h: P. falciparum growth inhibition at 96 hours. Potency, µM (doses to about 28.7 µM), without a hit: top-dose activity change, negative = inhibition, most hits filed as inhibitors. P. falciparum luciferase reporter growth, 96 h. AID 504834. actives 6.9% (n = 320,000); further: on the % scale 0 is the no-effect control and ±100 the full control effect
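Plates of compound plus infected erythrocytes (2% hematocrit, 0.05% parasitemia final) incubate 96 hours, 37 C, 5% CO2. Detection reagent added; reduced luminescence from the parasites' luciferase reporter flags inhibition.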
SARS PLpro yeast: blocks SARS-CoV papain-like protease in a yeast assay; S. cerevisiae expressing SARS-CoV PLpro, growth rescue; Potency, µM (highest dose often 32.9 µM), inactives show at the top dose activity, positive = growth rescue, usual class: activators; actives 0.19% (n = 330,000); calls by dose curve; further: 0% is about no effect; nearly all actives have a fitted effect of over 55% in size
Sm TGR block: blocks Schistosoma mansoni thioredoxin glutathione reductase. purified TGR, DTNB reduction, TNB absorbance 405 nm. Potency, µM (doses to about 114 µM), for the others: top-dose activity change, negative = inhibition, usual class: inhibitors. actives 3% (n = 360,000). Q962Y6. AID 485364; further: on the % scale 0 is the no-effect control and ±100 the full control effect; nearly all actives have a fitted effect of over 60% in size
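First, TGR (20 nM dispensed) and NADPH were mixed with compound. Second, a 15 min room-temperature incubation followed. Third, further NADPH and then DTNB were added to start the reaction. Finally, TNB absorbance was monitored kinetically.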
AmpC inh detg: inhibitors of E. coli AmpC beta-lactamase with detergent | P00811 | AmpC hydrolysis of nitrocefin, absorbance 480 nm, 0.01% Triton | Potency, µM (highest dose often 114 µM), for inactives: top-dose activity change, negative = inhibition, usual class: inhibitors | actives 0.041% (n = 370,000);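 further: 0% = no-compound wells and -100% = no-enzyme wells; nearly all actives have a fitted effect of over 25% in size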
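AmpC (5.3 nM in the dispensed reagent) in 20 mM phosphate pH 7.0 with 0.01% (detergent screen) or 0.0001% Triton X-100 was preincubated with compounds for 15 min at room temperature. Nitrocefin was then added from an 800 uM solution, and hydrolysis was followed at 480 nm.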
Pf growth 48h: P. falciparum growth inhibition at 48 hours (one generation). P. falciparum luciferase growth in erythrocytes, 48 h. actives 5.9% (n = 310,000). Potency, µM (titrated, usually from 28.7 µM), inactives show top-dose activity change, negative = inhibition, usual class: inhibitors; further: on the % scale 0 is the no-effect control and ±100 the full control effect
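In quantitative HTS format, infected erythrocytes bearing luciferase-reporter parasites were treated for a single generation at 37 C. Luminescence after adding detection reagent served as the growth measure.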
* = called active by the depositor; ? = inconclusive; nt = no result shown; ! = not confirmed by another sample; [ ] = another dose, or the depositor's remark. Unless noted, the call rests on the fitted dose curve; in most records, active means well fitted curve in the direction sought with a large enough effect; inconclusive means small, poorly fitted or top-dose-only effect, or another doubt; inactive means no such curve, though single readings can be large; an effect the other way counts as inactive or inconclusive. Potency means the concentration at half of the fitted maximal effect.

SMILES | AmpC inh no detg | Pf growth 96h | SARS PLpro yeast | Sm TGR block | AmpC inh detg | Pf growth 48h
O=C(c1ccc(F)cc1)N1CCN2C(=O)c3ccccc3C12c1ccc(Cl)cc1 (configuration not stated) | -12%[2.29 µM] | 5.2µM* | 0% | 2% | 0% | 13µM*
COc1ccc(OC)c(NC(=O)c2cnc(Nc3ccccc3OC)c3ccccc23)c1 | 1% | 17% | 1% | 0% | -6% | 10µM*
CCOC(=O)N1CCC(N2CCN(S(=O)(=O)c3ccc([N+](=O)[O-])cc3)CC2)CC1 | 25% | ? | -2% | -9% | -2% | 2.1µM*
CCc1cc2c(nc1CC)CCN(CC/C(C)=N/O[C@@H](C)c1cc(-c3c(C)cc(C)cc3C)no1)C2 | 222% | 7.4µM* | -20% | -15% | ? | ?
COc1ccc(CNC2CC(=O)N(C)C2=O)cc1 (configuration not stated) | -21% | 46% | 0% | -1% | 5% | 16%
CC(C)(C)c1ccc(Oc2ccc(NC(=O)c3cccs3)cn2)cc1 | -46% | 13µM* | -4% | -1% | -11% | 2.6µM*
Cc1cc(C)n(CC(O)COCc2ccccc2)n1 (configuration not stated) | -4% | 12µM* | 6% | 0% | 2% | 6%
O=[N+]([O-])c1ccc(S(=O)(=O)Nc2nc(-c3ccccc3)cs2)cc1 | -49% | 6.6µM* | -7% | -6% | -18% | 25%
Cc1ccc(CNC(=O)c2cn(C3CCCC3)c(=O)c3c2c2ccccc2n3C)o1 | nt | 12% | nt | 8.9µM* | 8% | ?
O=C(CSc1ccc2nnc(-c3ccccn3)n2n1)Nc1nccs1 | -9% | ? | 1% | -3% | 5% | ?
CCOc1ccc(OCC)c(NC(=O)c2nnn(CC(=O)Nc3ccc(C)cc3C)c2N)c1 | nt | nt | nt | 6% | 4% | nt
CC(C(=O)N(C)C1CCS(=O)(=O)C1)N1C(=O)/C(=C/c2cccs2)SC1=S (configuration not stated) | 24% | ? | 5% | 0% | ? | ?
O=C(c1cc(Cl)ccc1Cl)N1CCOCC1 | 1% | 13µM* | -9% | 0% | -14% | 25%
O=C1N=c2ccccc2=C1c1sc(=S)n(NC(=O)c2cccc(O)c2)c1O | -36% | 1.9µM* | 1% | -24% | -1% | -1%
CC(C)OCCCn1c(=O)c2ccccc2n2c(-c3cc(Cl)ccc3O)nnc12 | nt | nt | nt | 9% | 29% | nt
COc1cc(C(=O)N2CCN(CCc3ccccn3)CC2)cc(OC)c1OC | nt | nt | nt | ? | 15% | nt
O=C(CN1CCC(NC(=O)c2ccccc2Cl)CC1)NCc1ccccc1 | -2% | 12% | 2% | 1% | -10% | ?
CSc1ccc(CCNC(=O)c2ccc(-c3nc(COc4ccc(C)cc4)c(C)o3)cc2)cc1 | nt | nt | nt | 6% | 10% | nt
O=S(=O)(CCN1CCCCC1)Oc1ccc(Cl)cc1Cl | 0% | 9% | -1% | 0.45µM* | 3% | -2%
c1ccc(-c2csc3ncnc(N4CCN(Cc5ccc6c(c5)OCO6)CC4)c23)cc1 | -23% | ? | -2% | 18µM* | 1% | 13µM*
Cc1cccc(N2CCN(C(c3ccccc3)c3nnc(-c4ccccc4Cl)o3)CC2)c1C (configuration not stated) | nt | nt | nt | 7% | 16% | nt
CCc1c(C)sc(NC(NC(C)=O)(C(=O)OC)C(F)(F)F)c1C#N (configuration not stated) | -8% | ? | 6% | 50µM* | -6% | -5%
O=C(O)CCC(=O)Nc1ccc(C(=O)OC2CCCCC2)cc1 | -13% | 10% | 5% | ? | -12% | nt
Cc1cccc(NC(=O)Nc2ccccn2)c1C | -9% | 79% | -1% | 3% | 4% | 89%
CSCCCNC(=S)N1CCN(S(=O)(=O)c2cccc(C(F)(F)F)c2)CC1 | -6% | -93% | 12% | 0% | -10% | 10µM*
SMILES | AmpC inh no detg | Pf growth 96h | SARS PLpro yeast | Sm TGR block | AmpC inh detg | Pf growth 48h
O=C(CCNc1cccc(C(F)(F)F)c1)c1ccco1 | -4% | nt | -16% | 3.5µM* | -6% | -9%
CC(/C=C1\N=C(SCc2ccccc2Cl)SC1=O)=C\c1ccccc1 | ? | 15% | 0% | -2% | ? | 0%
OC1(Cc2ccccc2)CCNCC1 | -22% | 15% | -1% | 45µM*! | 5% | 12%
CCCNC(=O)N1[C@H]2CC[C@@H]1C(C(=O)OC)=C(c1ccc(F)cc1F)C2 | -2% | 29% | -1% | -13% | -4% | 39%
CNC(=O)c1c(NC(=O)c2ccc(S(=O)(=O)N3CC(C)OC(C)C3)cc2)sc2c1CCN(C(C)C)C2 (configuration not stated) | 185% | -7% | -3% | 3% | 5% | ?
COc1ccc(C(CCNCc2ccc(F)cc2)c2ccc(F)cc2)cc1 (configuration not stated) | 0% | ? | -4% | -6% | -19% | 4.7µM*
Cc1ccccc1NC(=O)C(C)SCc1ccccc1 (configuration not stated) | -11% | -18% | 1% | 7% | 2% | -7%
Cc1ccc(/C=C2\SC(=S)N(/N=C/c3cc([N+](=O)[O-])ccc3O)C2=O)o1 | -54% | ? | 3% | 8.9µM* | -4% | ?
CCNC(=O)NC(=O)C(C)SCc1ccccc1C (configuration not stated) | -16% | 6.6µM* | 1% | -16% | -19% | 12%
Cc1ccccc1NC(=O)C1c2cccc[n+]2CC(=O)N1c1c(C)cccc1C (configuration not stated) | 7% | 59% | -7% | 45µM* | ? | 48%
Cc1ccc(-c2nnc(SCC(=O)NC(C)(C)C)nc2-c2ccc(C)cc2)cc1 | nt | nt | nt | 4% | 9% | nt
Clc1cccc(Cl)c1-c1nnc2ccc(N3CCOCC3)nn12 | 0.5µM* | 10% | 5% | -7% | 2% | ?
O=C(CS(=O)(=O)c1ccc2ccccc2c1)N1CCCCCC1 | -11% | ? | -3% | 2% | -5% | -6%
Cc1nc2ccc(Cl)cc2c(=O)n1-c1ccc([N+](=O)[O-])cc1 | 62% | -8% | -2% | 0% | ? | -16%
